The list is not random: actives were taken first. Their share in the collection is about 11%.
HPGD inh – blocks human HPGD enzyme activity. P15428. purified HPGD, NADH fluorescence kinetic, PGE2 substrate. Potency, µM, for the others: at the top dose activity change, negative = inhibition, usual class: inhibitors. 150,000 compounds, 4.3% hits. AID 894; active = well fitted inhibition curve with a large enough effect, not every such curve was filed as active; inconclusive = small, poorly fitted or top-dose-only effect, or another doubt; inactive = no such curve, though single readings can be large or run the other way; note: potency is the fitted concentration of half-maximal effect
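20 nM HPGD preincubated 15 min at room temperature with compound in 50 mM Tris-HCl pH 8, 0.01% Tween 20. Started with 1 mM NAD+ and 30 uM prostaglandin E2; NADH fluorescence (360/450 nm) read 5 times over 30-s intervals, last minus first.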
PNC inhibitor – inhibitors of perinucleolar compartment assembly | PC3M PTB-GFP, PNC prevalence imaging, 16 h; stronger effect = lower value | activity change (PNC), negative = inhibition, % at 10 µM | 140,000 compounds, 3.1% hits;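 active = readout at or below -70, meaning at least 70% loss of cells showing the perinucleolar compartment, a nuclear body marking cancer cells; inconclusive = readout between -30 and a set limit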;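 note: plate controls were DMSO wells for no effect and camptothecin positive control wells for full effect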
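Read-out is percentage of cells bearing a perinucleolar compartment, from automated 20x imaging of fixed, Hoechst-stained PC3M PTB-GFP cells. Cells were seeded 4 h, then exposed 16 h to compound (23 nl of library stock) in duplicate plates.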
NPSR antag – blocks cAMP signaling of the human neuropeptide S receptor. CHO-NPSR cells, cAMP TR-FRET, antagonist mode. 220,000 compounds, 1% hits. Potency, µM (highest dose often 38.3 µM), for inactives: at the top dose activity change, negative = inhibition, hits mostly inhibitors. AID 1461; note: potency is the fitted concentration of half-maximal effect; nearly all actives have a fitted effect of over 50% in size
IMPase Li inh – membrane-permeable IMPase blocker, potentiated with lithium | Potency, µM (doses to about 59.4 µM), for the others: at the highest dose activity, negative = IMPase inhibition, hits mostly inhibitors | CHO-M1 cells, IP1 TR-FRET (IP-One), carbachol + lithium | AID 1457 | 210,000 compounds, 0.35% hits;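 note: IP1 builds up when IMPase is blocked and the TR-FRET signal falls; potency is the fitted concentration of half-maximal effect; plate controls were basal vehicle for no effect and high inhibitor control for full effect; nearly all actives have a fitted effect of over 50% in size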
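CHO cells stably expressing M1 receptor (2000/well) were cultured 16–30 h, then exposed to compounds with a small lithium addition for 30 min at 37C. IP1 was measured by TR-FRET competition; AC50 from Hill fits.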
ALDH1A1 block – ALDH1A1 (human) enzyme inhibition; P00352; Purified ALDH1A1, NADH fluorescence, propionaldehyde substrate; Potency, µM (titrated, usually from 75.3 µM), for inactives: at the top dose activity, negative = inhibition, usual class: inhibitors; 220,000 compounds, 7.3% hits; active = well fitted inhibition curve with a large enough effect, not every such curve was filed as active; inconclusive = small, poorly fitted or top-dose-only effect, or another doubt; inactive = no such curve, though single readings can be large or run the other way;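 note: potency is the fitted concentration of half-maximal effect; plate controls were no enzyme wells and a reference inhibitor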
Target sequence (P00352 whole entry, looked up): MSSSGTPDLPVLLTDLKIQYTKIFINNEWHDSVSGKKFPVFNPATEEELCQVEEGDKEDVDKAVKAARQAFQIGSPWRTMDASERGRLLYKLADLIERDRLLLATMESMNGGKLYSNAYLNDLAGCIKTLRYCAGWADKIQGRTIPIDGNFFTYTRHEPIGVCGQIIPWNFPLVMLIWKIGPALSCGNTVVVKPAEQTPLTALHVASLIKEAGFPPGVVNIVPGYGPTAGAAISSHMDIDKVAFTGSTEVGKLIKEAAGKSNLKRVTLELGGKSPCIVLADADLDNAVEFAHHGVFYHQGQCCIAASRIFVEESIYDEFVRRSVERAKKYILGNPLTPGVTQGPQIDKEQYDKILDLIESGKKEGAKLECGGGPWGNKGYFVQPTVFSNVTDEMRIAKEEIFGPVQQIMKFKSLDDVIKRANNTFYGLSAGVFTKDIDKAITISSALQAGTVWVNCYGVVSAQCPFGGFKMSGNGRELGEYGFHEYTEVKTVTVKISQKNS
IMPase cell inh – cell-permeable inhibitors of inositol monophosphatase (IMPase) | P97697 | CHO-M1 cells, IP1 accumulation, HTRF TR-FRET ratio | inhibition (IP1 accumulation), % at 46.1 µM | 120,000 tested, under 10 active | AID 901; active = well fitted curve in the direction sought with a large enough effect in the signal ratio, not every such curve was filed as active; inconclusive = small, poorly fitted or top-dose-only effect, or a change in a side signal; inactive = no such curve, though single readings can be large or run the other way; the % refers to the signal ratio;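 note: cells stimulated with carbachol in lithium chloride buffer; plate controls were DMSO basal wells for no effect and reference inhibitor wells for full effect; higher means more IMPase inhibition seen as more IP1 and lower FRET ratio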
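Cellular IMPase inhibition is scored as a rise in cytosolic IP1, detected by competitive TR-FRET between d2-labelled IP1 and a europium anti-IP1 antibody. M1-expressing CHO cells were stimulated with carbachol for 30 min at 37C, with lithium (50 mM LiCl) present in the buffer.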
Numbers without * were called inactive; ? = inconclusive; · = no result shown; ! = not active in a repeat; [ ] = another dose, or the depositor's remark. Unless noted, calls come from the whole dose curve; as a rule, active = well fitted curve in the direction sought with a large enough effect; inconclusive = small, poorly fitted or top-dose-only effect, or another doubt; inactive = no such curve, though single readings can be large; an effect the other way counts as inactive or inconclusive. Unless noted, % is set by controls: 0 for no effect and ±100 for the full control effect.

SMILES	HPGD inh	PNC inhibitor	NPSR antag	IMPase Li inh	ALDH1A1 block	IMPase cell inh
O=C(Nc1c(C(=O)C2CC2)oc2ccccc12)c1ccc(Cl)cc1	-28.9%	-18.4	-21.4%	7.8%	?	?
O=C1c2ccccc2C(=O)N1CCCCN(C(=O)c1cc2ccccc2oc1=O)c1ccc(Cl)cc1	-10.5%	28.3	-19.8%	12.5%	7.94µM*	0.1
CCCCC[C@H](O)/C=C/[C@H]1C=CC(=O)[C@@H]1C/C=C\CCCC(=O)O	22.4µM*!	-96.1*	-28.2%	3.4%	39.8µM*!	·
CN(CC(=O)NCCc1ccc(Cl)cc1)S(=O)(=O)c1ccc2c(c1)c(=O)n(C)c(=O)n2C	-11.9%	9.6	-10.6%[46.1 µM]	-3.5%[38.3 µM]	-2.1%	1.0
Cc1cccc(OCCCCCn2ccnc2)c1C	?	49.2	17.9%[46.1 µM]	35.4%[38.3 µM]	?	0.9
Cc1ccc(C2=[N+]([O-])C3(CCCCC/C3=N\O)N(O)C2(C)C)o1 (centres undefined)	-14.5%	-11.2	-7.7%[46.1 µM]	25.2%[38.3 µM]	28.2µM*	13.6
CCNC(=S)N/N=C/c1ccccc1[N+](=O)[O-]	·	·	-32.6%	6.7%	3.0%	·
O=C(CCN1C(=O)c2ccccc2C1=O)Nc1sc2c(c1C(=O)NCc1ccco1)CCCC2	-13.2%	-113.9*	-29.9%[46.1 µM]	-6.9%[38.3 µM]	?	7.2
Cc1cc(NC(=O)CCc2ccc(S(=O)(=O)N3CCOCC3)cc2)n(-c2ccccc2)n1	-7.5%	-100.0*	-2.9%[46.1 µM]	10.4%	1.6%	3.6
CC1CCCN(C(=O)c2ccc(CNc3c(N4CCCCC4)c(=O)c3=O)cc2)C1 (centres undefined)	0.282µM*	6.6	-22.8%[46.1 µM]	4.6%[38.3 µM]	?	-1.8
CCOc1ccccc1NC(=O)c1ccc(S(=O)(=O)N(C)C)cc1	-17.5%	-21.1	-13.3%[46.1 µM]	61.4%[38.3 µM]	14.1µM*	-6.3
NC(=O)Nc1cccc2ccccc12	-14.8%	-104.8*	8.7%	-1.7%	-3.8%	·
CCCC(OC(=O)CN1C(=O)COc2ccccc21)C(=O)NC1CCCC1 (centres undefined)	28.2µM*	194.1	-21.5%[46.1 µM]	15.9%	6.9%	4.3
O=C1CC(c2ccccc2Cl)CC(O)=C1C=Nc1ccccc1 (centres undefined)	-17.1%	3.6	-15.0%	15.7%	?	·
Cn1c(N)nc2c(nc(OCc3ccccc3)n2[C@@H]2O[C@H](CO)[C@@H](O)[C@@H]2O)c1=O	2.5%	·	·	5.0%	2.4%[13.5 µM]	·
Cc1ccc(-c2[nH]nc3c2C(c2cccnc2)C(C#N)=C(N)O3)cc1 (centres undefined)	·	·	-5.3%	·	·	·
C#CCOC(=O)CCC(=O)NCCc1ccccc1	-16.3%	6.7	1.8%[46.1 µM]	2.8%[38.3 µM]	10µM*	4.9
CC(c1ccccc1)n1cc(C(=O)NCC2CCCO2)nn1 (centres undefined)	-11.8%	-100.0*	12.1%[46.1 µM]	2.2%	-0.2%	-1.5
Cc1ccc(C(=O)N2NC(c3ccc(F)cc3)C3C(=O)N(c4ccc(C)cc4)C(=O)C32)cc1 (centres undefined)	-4.2%	63.3	0.7%	-2.1%	-15.0%	·
O=C(Cn1nnc2sc3c(c2c1=O)CCCC3)Nc1ccc(F)c(Cl)c1	·	·	·	·	·	-4.8
O=C(c1ccc(CN2CCc3ccccc3C2)cc1)N1CCc2ccccc2C1	3.16µM*	16.2	-18.4%[46.1 µM]	13.1%[38.3 µM]	-11.6%	-1.9
CCCCN(CCCC)c1nc(-c2ccccc2)nc2ccccc12	·	·	·	·	·	-0.5
CC(=O)Nc1ccc(S(=O)(=O)N(C2=NCC(C)S2)c2ccccc2)cc1 (centres undefined)	-16.3%	280.4	-12.8%[46.1 µM]	3.2%	12.6µM*	-3.7
CC(NC(=O)CC1Nc2ccccc2NC1=O)c1ccccc1 (centres undefined)	-20.0%	13.4	-9.1%[46.1 µM]	14.8%[38.3 µM]	?	-6.5
Cc1nc2c(C(=O)O)cnn2c(C)c1Cc1ccccc1F	?	-4.8	-16.7%[46.1 µM]	11.3%[38.3 µM]	?	-9.2
C[C@](O)(C(=O)Nc1ccc(S(=O)(=O)c2ccccc2)cc1)C(F)(F)F	-11.8%	·	·	14.8%	3.3%	5.1
Cc1ccc(S(=O)(=O)NCCNc2ccccc2[N+](=O)[O-])cc1	·	·	-7.5%	9.7%	?	·
O=C(COc1ccccc1)Nc1ccc(Cl)c(-c2nc3ncccc3o2)c1	-8.7%	16.1	-2.9%[46.1 µM]	-6.2%	2.2%	1.8
COc1ccc(NC(=O)c2ccc(-c3ccc(-c4noc(C)n4)cc3C)cc2)cc1OCCN(C)C	?	·	·	12.3%	-6.6%	11.4
CCCC1=NN(c2ccc([N+](=O)[O-])cc2)C(=O)/C1=C\N(C)C	-7.0%	-16.8	9.2%	-4.6%	?	·

Screens deposited in PubChem BioAssay by National Center for Advancing Translational Sciences (NCATS).
